TGFb SMAD3 inh – blocks TGF-b signaling; Potency, µM (series often up to 46.1 µM), without a hit: at the top dose activity, negative = inhibition, hits mostly inhibitors; HepG2 CAGA-GFP TGF-b/SMAD3 reporter, GFP fluorescence, 18 h; TGF-beta stimulated, 500 pg/mL final; AID 588855; 1.2% of 410,000 active; note: potency is the fitted concentration of half-maximal effect; % is set by controls: 0 for no effect and ±100 for the full control effect; nearly all actives have a fitted effect of over 65% in size
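Read-out: total well GFP (ex488/em500-530) summed from mean per-cell fluorescence. Cells: HEPG2 CAGA-GFP, 1% FBS DMEM, 18 h at 37 degrees C with 500 pg/mL final TGF-beta. Unstimulated wells served as the full-inhibition control; stimulated DMSO wells = 0%.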
mIDH1 inhibitor – blocks human mutant IDH1 R132H enzyme. O75874. 0.093% of 390,000 active. Potency, µM (titrated, usually from 76.6 µM), for the others: top-dose activity change, negative = inhibition, hits mostly inhibitors. AID 602179. IDH1-R132H enzyme, NADPH consumption, diaphorase/resazurin fluorescence; note: potency is the fitted concentration of half-maximal effect; % is set by controls: 0 for no effect and ±100 for the full control effect; nearly all actives have a fitted effect of over 65% in size
Target sequence (O75874 whole entry R132H, stated change not applied): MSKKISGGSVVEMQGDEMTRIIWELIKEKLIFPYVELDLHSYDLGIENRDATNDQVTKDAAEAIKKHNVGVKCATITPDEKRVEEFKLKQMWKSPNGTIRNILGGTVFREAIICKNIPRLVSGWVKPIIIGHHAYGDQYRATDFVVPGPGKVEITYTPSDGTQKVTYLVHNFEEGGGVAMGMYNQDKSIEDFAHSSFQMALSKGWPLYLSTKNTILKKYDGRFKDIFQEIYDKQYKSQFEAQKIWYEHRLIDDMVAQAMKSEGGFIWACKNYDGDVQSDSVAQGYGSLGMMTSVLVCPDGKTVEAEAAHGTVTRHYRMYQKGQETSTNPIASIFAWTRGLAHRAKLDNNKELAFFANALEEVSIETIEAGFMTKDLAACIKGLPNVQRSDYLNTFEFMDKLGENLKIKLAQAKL
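IDH1-R132H (0.5 ug/mL) preincubated 30 min with compound, then NADPH (0.016 mM) and alpha-KG (2 mM) added; 80 min at RT, pH 7.5. Remaining NADPH coupled via diaphorase/resazurin to fluorescence (540/590 nm); concentration-response curves normalized to no-enzyme control.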
HepG2 tox – HepG2 cytotoxicity, counter-screen for TGF-b inhibitors. HepG2 CAGA-GFP viability, ATP luminescence, 18 h. 0.76% of 410,000 active. Potency, µM (series often up to 46.1 µM), for inactives: at the highest dose activity change, negative = cytotoxicity, actives largely listed as cytotoxic; note: potency is the fitted concentration of half-maximal effect
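CellTiter-Glo luminescence gave cytotoxicity after 18 hours at 37 degrees C. The cells were HepG2 CAGA-GFP in 1% FBS DMEM, stimulated with 500 pg/mL TGF-beta after compound addition. %Activity was normalised to no-cell wells (complete cell-killing) and DMSO (no toxicity), and curves were fitted and classified.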
LDHA block – LDHA (human) enzyme inhibition; AID 1347041; purified LDHA, NADH/diaphorase-resazurin fluorescence; active compounds read low; P00338; 0.15% of 480,000 active; activity change, % (values are at about 110 or 230 µM); in the data active = activity change below about -30%; inconclusive = mostly about -25% to -30%;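 note: plate controls were DMSO wells for no effect and wells without enzyme for full effect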
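LDH5 2 nM; NADH 0.06 mM, pyruvate 0.2 mM; 200 mM Tris pH 7.4, EDTA, Tween-20; 5 min RT. Detection: diaphorase 0.133 mg/mL + resazurin 37 µM, fluorescence ex540/em590 at 0 and 20 min; normalized to enzyme-free and DMSO wells.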
ATXN2 expr inh – ATXN2 expression inhibition | 0.72% of 360,000 active | HEK-293 ATXN2-luciferase reporter, luminescence, 24 h | Potency, µM (top dose mostly 57 µM), without a hit: top-dose activity change, negative = inhibition, actives largely listed as inhibitors | AID 1745845; note: potency is the fitted concentration of half-maximal effect; % is set by controls: 0 for no effect and ±100 for the full control effect; nearly all actives have a fitted effect of over 55% in size
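qHTS (up to 57 uM final) was run with 24 h compound exposure of reporter cells at 37 °C. Each well was multiplexed: SteadyGlo luminescence measured ATXN2-luciferase expression after a fluorogenic Gly-Phe-AFC viability readout (25 uM final).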
S2 tox – cell viability loss in ATXN counter-screen | S2 cells (HEK-293 line with an ATXN2-luciferase reporter) viability, CellTiter-Fluor protease fluorescence, 24 h | Potency, µM (top dose mostly 56.7 µM), actives largely listed as cytotoxic | 0.49% of 400,000 active; note: potency is the fitted concentration of half-maximal effect; nearly all actives have a fitted effect of over 40% in size
Resorufin autofl – autofluorescence interference, mutant IDH1 hit counter-screen. shares compounds with mIDH1 inhibitor. 750 tested, under 10 active. Resorufin detection reagent fluorescence interference, cell-free. inhibition of signal, % at 51.2 µM;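 note: 0% = wells with normal resorufin and full inhibition = wells lacking resorufin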
IDH1 WT – inhibits human wild-type IDH1, mutant selectivity check | shares compounds with mIDH1 inhibitor | WT IDH1 enzyme, NADPH diaphorase/resazurin fluorescence | Potency, µM (titrated, usually from 115 µM), inactives show at the highest dose activity change, negative = inhibition, hits mostly inhibitors | 9% of 750 active | AID 623995;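 note: potency is the fitted concentration of half-maximal effect; 0% = full WT IDH1 enzyme control and full inhibition = no enzyme wells; nearly all actives have a fitted effect of over 55% in size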
Target sequence (O75874 whole entry, looked up): as the sequence (O75874 whole entry R132H, stated change not applied) above, with H132R counted along it
mIDH1 confirm – confirmation of human mutant IDH1 inhibitors. shares compounds with mIDH1 inhibitor. IDH1 R132H enzyme, NADPH diaphorase/resazurin fluorescence. Potency, µM (series often up to 76.6 µM), for inactives: top-dose activity change, negative = inhibition, usual class: inhibitors. 83% of 750 active. AID 624002; note: potency is the fitted concentration of half-maximal effect; nearly all actives have a fitted effect of over 50% in size
* = called active by the depositor; i = inactive; u = inconclusive; x = not tested or not shown; [ ] = another dose, or the depositor's remark. Only some compounds are listed: those with a hit (about 2.2% of all), similar ones and a draw of the others. Unless noted, calls come from the whole dose curve; as a rule, active = well fitted curve in the direction sought with a large enough effect; inconclusive = small, poorly fitted or top-dose-only effect, or another doubt; inactive = no such curve, though single readings can be large; an effect the other way counts as inactive or inconclusive.

SMILES	TGFb SMAD3 inh	mIDH1 inhibitor	HepG2 tox	LDHA block	ATXN2 expr inh	S2 tox	Resorufin autofl	IDH1 WT	mIDH1 confirm
Cc1ccc(N2C(=O)CCSC23C(=O)N(Cc2ccccc2)c2ccccc23)cc1 (configuration not stated)	u	u	-56%	5	x	x	-5	-17%	45µM*
COc1ccc(-c2ccc3c(c2)[C@@H]2C[C@H](N(C)C(=O)C(C)(C)C)[C@H]([C@H](C)O)C(=O)N2CC3)cc1	-17%	5%[38.3 µM]	-9%	-3	-3%	i	x	x	x
Cc1ccc(S(=O)(=O)N2CCCC(C(=O)NC3CCCC3)C2)cc1 (configuration not stated)	4%	0%	3%	-14	-13%	i	x	x	x
Cc1cccc(C(=O)Nc2ccc(C(=O)OCc3cc(=O)n4c5c(sc4n3)CCCC5)cc2)c1	u	-1%	-56%	-9	x	x	x	x	x
COc1ccc(N2CCN(C(=O)[C@@H]3CCCN3C3=NS(=O)(=O)c4ccccc43)CC2)cc1	14%	5%	-46%	3	3%	i	x	x	x
Cn1c(=O)n(C/C=C/c2ccccc2)c(=O)c2c1nc1n2CCN1c1ccc(Cl)cc1	-4%	-8%	4%	-10	x	x	x	x	x
Cn1c(Sc2ncnc3scc(-c4ccccc4)c23)nnc1-c1ccccc1F	x	x	x	8	x	x	x	x	x
CC(=O)Oc1cc(O)c2c(c1)OC(c1ccc(OC(C)=O)c(OC(C)=O)c1)C(OC(C)=O)C2=O (configuration not stated)	120%	52µM*	-8%	1	-5%	i	2	1%	u
CCN(CC)S(=O)(=O)c1cc(NC(=O)CNc2cccc(S(=O)(=O)N3CCOCC3)c2)ccc1C	u	u	-5%	1	2%	i	1	-2%	28µM*
CCOc1cc(/C=C2/C(=O)ON=C2C)ccc1OCc1ccccc1F	u	21µM*	16µM*	-3	u	u	2	u	28µM*
COC(=O)[C@]1(Cc2ccccc2)N[C@H](CN(C)C(=O)Nc2ccc(C)cc2)[C@@H]2C(=O)N(C)C(=O)[C@@H]21	7%	-8%	3%	3	0%	i	x	x	x
O=C(NC1CC2CCC1C2)c1ccco1 (configuration not stated)	19%	-6%	-14%	-10	2%	i	x	x	x
COc1cc2cnc(-c3ccsc3)c(-c3ccc(F)cc3)c2cc1OC	-48%	u	-1%	1	2%	i	1	8%	25µM*
Cn1c2ccccc2c(=O)c2c(=O)n(C3CCCCCC3)c(C3CCCCC3)nc21	u	9.3µM*	5%	1	415%	x	4	14µM*	2.8µM*
CCCCOc1cccc(C2c3c(-c4cc(C)ccc4O)n[nH]c3C(=O)N2CCOC)c1 (configuration not stated)	u	32µM*	-110%	4	u	u	-11	0%	22µM*

Screening results deposited in PubChem by National Center for Advancing Translational Sciences (NCATS).
